Source: ChEMBL document CHEMBL1857833, “Screening and optimization of specific chemical series against human African Trypanosomiasis (HAT)”
The campaign covered roughly 4,400 compounds. About 390 (8.9%) showed an effect of 50% or more. The full list was thinned out, with strong results kept by preference.

test system: Trypanosoma brucei; test: DNDI: Inhibition of Human African Trypanosomiasis, SBRI 427, in vitro at 2 ug.mL-1; type: functional

| Compound | % inhibition |
| --- | --- |
| Cc1cc(Oc2ccc(/C(=N/O)NCc3ccncc3)cn2)cc(C(C)C)c1 | 3% |
| CC(CNCc1coc(-c2cccc3ccccc23)n1)c1ccccc1 (stereo not given) | 8% |
| CCC(C)(C)N/C(=N\O)c1ccc(C)nc1Oc1cccc(F)c1 | 13% |
| CC(C)CN(C)Cc1coc(-c2ccccc2Cl)n1 | 1% |
| CCN(CCN(C)C)Cc1coc(-c2ccc(C(C)(C)C)cc2)n1 | 99% |
| COc1cc(C)ccc1Oc1nc(C)ccc1/C(=N/O)NCC(C)C | 100% |
| CN(Cc1coc(-c2ccccc2F)n1)Cc1cccc2ccccc12 | -49% |
| Cc1ccc(Oc2cc(/C(=N/O)N3CCN(c4ccc(F)cc4)CC3)ccn2)c2c1CCC2 | 31% |
| O/N=C(/c1ccnc(Oc2ccc(Cl)cc2)c1)N1CC=CCC1 | 8% |
| O/N=C(/c1cccnc1OCc1ccccc1)N1CCSCC1 | 13% |
| COc1cc(-c2nc(CN3CCN(Cc4ccc5c(c4)OCO5)CC3)co2)cc(OC)c1OC | -1% |
| Brc1ccc(-c2nc(CNCCCN3CCOCC3)co2)cc1 | -12% |
| CCN(CC)CCCNCc1coc(-c2cccc(C)c2)n1 | 95% |
| CSc1ccccc1Oc1ncccc1/C(=N/O)N1CCN(c2ccccc2)CC1 | 22% |
| CCC(CC)N/C(=N\O)c1ccc(C)nc1Oc1ccc(SC)c(C)c1 | 6% |
| CC(C)(C)CNCc1coc(-c2ccc(C(C)(C)C)cc2)n1 | 99% |
| CCCCN(CC)Cc1coc(-c2cccc(OC)c2)n1 | -18% |
| Cc1cc(C)cc(CN/C(=N\O)c2cccnc2Oc2ccc3ccccc3c2)c1 | 70% |
| COc1cc(CN(C)Cc2coc(-c3ccccc3C)n2)cc(OC)c1OC | -15% |
| COc1ccc(CN/C(=N\O)c2ccc(Oc3cc(C)cc(C(C)C)c3)nc2)cc1 | 28% |
| Cc1cccc(N2CCN(Cc3coc(-c4ccccc4Cl)n3)CC2C)c1 (stereo not given) | -10% |
| Cc1cc(Oc2ccc(/C(=N/O)NC3CCCCC3)cn2)cc(C(C)C)c1 | 17% |

| Compound | % inhibition |
| --- | --- |
| O/N=C(\NCCN1CCCC1)c1cccnc1Oc1ccccc1F | 30% |
| CC(C)c1ccc(N/C(=N\O)c2cccnc2Oc2ccc(Cl)cc2)cc1 | 11% |
| Cc1ccccc1-c1nc(CN2CCN(C/C=C/c3ccccc3)CC2)co1 | -34% |
| CC(=O)c1ccc(N/C(=N\O)c2cccnc2Oc2ccccc2OCc2ccccc2)cc1 | -2% |
| Oc1ccc(-c2nc(CNC34C[C@H]5C[C@@H](C3)C[C@@H](C4)C5)co2)cc1 | 23% |
| CCN(CC)CCN(CC)Cc1coc(-c2ccccc2C)n1 | 5% |
| COc1cccc(CN/C(=N\O)c2ccnc(Oc3cc(Cl)ccc3Cl)c2)c1 | 11% |
| CC1(C)Cc2cccc(Oc3ccc(/C(=N/O)NC4CCc5ccccc54)cn3)c2O1 (stereo not given) | 10% |
| C=CCN(Cc1coc(-c2ccccc2Cl)n1)C1CCCCC1 | 13% |
| COCC(C)N/C(=N\O)c1cccnc1Oc1ccc(C)c2c1CCC2 (stereo not given) | 12% |
| COc1cccc(CN/C(=N\O)c2ccc(C)nc2Oc2cc(Cl)ccc2Cl)c1 | -48% |
| Cc1ccc(C(C)C)c(Oc2cc(/C(=N/O)N3C(C)CCC3C)ccn2)c1 (stereo not given) | 8% |
| O=c1c(Cl)cn(Cc2coc(-c3ccc(C(F)(F)F)cc3)n2)cc1Cl | -5% |
| COc1ccc(Oc2nc(C)ccc2/C(=N/O)NC2CCc3ccccc32)cc1 (stereo not given) | 23% |
| CCc1ccc(Oc2ccc(/C(=N/O)NCc3c(F)cccc3F)cn2)cc1 | 22% |
| C[C@H]1C(NCc2coc(-c3cccs3)n2)C[C@@H]2C[C@H]1C2(C)C (stereo not given in full) | 87% |
| Fc1ccc(-c2nc(CNC3CCN(Cc4ccccc4)CC3)co2)cc1 | -17% |
| Cc1cccc(Oc2ncccc2/C(=N/O)N2CC(C)CC(C)C2)c1C (stereo not given) | 1% |
| Cc1ccc(/C(N)=N/O)c(Oc2cccc(C(C)C)c2)n1 | 57% |
| Clc1cccc(N2CCN(Cc3coc(-c4ccccc4Br)n3)CC2)c1 | 7% |
| COCC(C)N/C(=N\O)c1ccnc(Oc2ccc(Cl)cc2)c1 (stereo not given) | 99% |
| N/C(=N\O)c1ccnc(Oc2cc(Cl)ccc2Cl)c1 | 20% |

| Compound | % inhibition |
| --- | --- |
| O/N=C(\NCc1cccnc1)c1cccnc1Oc1ccccc1 | 8% |
| CN(/C(=N\O)c1ccnc(Oc2cc(Cl)ccc2Cl)c1)C1CCCCC1 | 16% |
| Cc1ccc(Oc2ncccc2/C(=N/O)NCc2ccco2)c2c1CCC2 | -6% |
| COc1ccc(Oc2cc(/C(N)=N/O)ccn2)cc1 | 19% |
| Cc1ccc(-c2nc(CNc3cc(C)nn3-c3ccccc3)co2)cc1 | 10% |
| CCOc1ccccc1-c1nc(CN2CCC3(CC2)OCCO3)co1 | 1% |
| COc1ccc(Oc2ncccc2/C(=N/O)NCCN2CCOCC2)cc1 | -10% |
| CC1CC(N/C(=N\O)c2cccnc2Oc2cc(Cl)ccc2Cl)CC(C)(C)C1 (stereo not given) | 99% |
| COc1cccc(OC)c1CNCc1coc(-c2ccc(Br)cc2)n1 | 7% |
| COc1ccc(Oc2ncccc2/C(=N/O)n2ccnc2C)cc1 | -2% |
| CC(C)C(C)NCc1coc(-c2ccc(O)cc2)n1 (stereo not given) | 33% |
| COc1ccc(CNCc2coc(-c3ccc(C(C)(C)C)cc3)n2)c(OC)c1 | 69% |
| Clc1ccccc1-c1nc(CN2CCN(c3ncccn3)CC2)co1 | -3% |
| CCOC(=O)C1CCCN(Cc2coc(-c3cc(OC)c(OC)c(OC)c3)n2)C1 (stereo not given) | -16% |
| CN(/C(=N\O)c1cccnc1Oc1ccc(F)cc1Cl)C1CCCCC1 | 7% |
| COCCN/C(=N\O)c1cccnc1Oc1ccc(C)c2c1CCC2 | 80% |
| Cc1cccc(Oc2nc(C)ccc2/C(=N/O)NCC(C)(C)C)c1 | 100% |
| COc1cccc(Oc2ccc(/C(=N/O)NCC3CCCCC3)cn2)c1 | 87% |
| O/N=C(\NCc1cccnc1)c1cccnc1OCc1ccccc1F | 4% |
| Brc1ccc(-c2nc(CNCc3cccnc3)co2)cc1 | -36% |
| COc1ccc(-c2nc(CNCc3cccc(C(F)(F)F)c3)co2)cc1 | -13% |
| Cc1ccc(/C(=N/O)NC2CCc3ccccc32)c(Oc2c(F)c(F)cc(F)c2F)n1 (stereo not given) | 7% |

| Compound | % inhibition |
| --- | --- |
| Fc1cccc(-c2nc(CNC3C[C@H]4CC[C@@H]3C4)co2)c1 (stereo not given in full) | -5% |
| CC(C)c1ccc(N/C(=N\O)c2ccnc(Oc3cccc(F)c3)c2)cc1 | -2% |
| Brc1ccc(-c2nc(CNCCc3ccccn3)co2)cc1 | -9% |
| COc1cccc(-c2nc(CN3CCN(c4ccccc4OC)CC3)co2)c1 | -9% |
| Cc1cc(N)nn1Cc1coc(-c2cccc3ccccc23)n1 | 25% |
| CC1CCCC(NCc2coc(-c3cccc(F)c3)n2)C1C (stereo not given) | 10% |
| Cc1ccc(/C(=N/O)N2CCCC2)c(Oc2ccc3ccccc3c2)n1 | 25% |
| Cc1ccc(/C(=N/O)NCc2cc(F)cc(F)c2)c(Oc2cc(Cl)ccc2Cl)n1 | 76% |
| Cc1cc(C)n(/C(=N\O)c2ccc(Oc3ccc4ccccc4c3)nc2)n1 | 12% |
| Fc1ccccc1-c1nc(CNCC(F)(F)C(F)(F)F)co1 | 21% |
| CCOc1ccc(Oc2cc(/C(=N/O)Nc3ccccc3)ccn2)cc1 | 24% |
| CC(C)c1cccc(Oc2ccc(/C(=N/O)NCc3ccncc3)cn2)c1 | 100% |
| CCOc1ccccc1-c1nc(CNc2ccccc2)co1 | 6% |
| COCCN(/C(=N\O)c1ccc(C)nc1OCc1ccccc1F)C(C)C | 18% |
| CC(C)c1cccc(Oc2cc(/C(=N/O)N3CCN(c4ccccc4)CC3)ccn2)c1 | 86% |
| CSc1ccc(Oc2ncccc2/C(=N/O)NCc2ccccn2)cc1C | 2% |
| CC1C=CC(C)N1/C(=N\O)c1cccnc1Oc1ccc(Cl)cc1 (stereo not given) | -7% |
| COc1ccc(OC)c(NCc2coc(-c3ccc(C)cc3)n2)c1 | 0% |
| O/N=C(\NCc1cccs1)c1ccc(Oc2cccc(F)c2)nc1 | 75% |
| CSCCN/C(=N\O)c1cccnc1Oc1c(F)cccc1F | 78% |
| CCOc1ccc(-c2nc(CNc3ccnn3CC)co2)cc1 | -10% |
| CSc1ccc(Oc2nc(C)ccc2/C(=N/O)N(C)Cc2ccco2)cc1C | 12% |

| Compound | % inhibition |
| --- | --- |
| CSCCN/C(=N\O)c1ccc(Oc2ccc(Cl)cc2)nc1 | -6% |
| CC(C)c1cccc(Oc2cc(/C(=N/O)NC3CCc4ccccc43)ccn2)c1 (stereo not given) | 4% |
| CCOc1ccc(Oc2cc(/C(=N/O)NCc3ccc(OC)cc3)ccn2)cc1 | -4% |
| Cc1ccccc1CN/C(=N\O)c1cccnc1Oc1cc(Cl)ccc1Cl | 99% |
| CCOc1cccc(-c2nc(CN(C)Cc3cc(OC)c(OC)c(OC)c3)co2)c1 | 18% |
| Clc1ccc(-c2nc(CNC3CCc4ccccc43)co2)c(Cl)c1 (stereo not given) | -4% |
| Cc1ccc(/C(=N/O)NC2CCCC2)c(Oc2cccc(C(C)C)c2)n1 | 3% |
| O/N=C(\NC1CCc2ccccc21)c1ccc(Oc2ccc(-n3ccnc3)cc2)nc1 (stereo not given) | -1% |
| O/N=C(\NC1CCCC1)c1cccnc1Oc1ccc2c(c1)CCCC2 | 1% |
| Cc1ccc(Oc2ncccc2/C(=N/O)N2CCC3CCCCC3C2)c2c1CCC2 (stereo not given) | -7% |
| Cc1cn(Cc2coc(-c3cccc(F)c3)n2)c(-c2ccccc2)n1 | -9% |
| Cc1ccc(/C(=N/O)NC2CCC(C)CC2)c(OCc2ccccn2)n1 (stereo not given) | 100% |
| CCOc1ccccc1CNCc1coc(-c2ccc(OC)cc2)n1 | -13% |
| CC1CCC(C)N1/C(=N\O)c1ccc(Oc2ccc3ccccc3c2)nc1 (stereo not given) | 99% |
| CN(/C(=N\O)c1cccnc1OCc1cccc(F)c1)C1CCCCC1 | -3% |
| CCN(CCC#N)Cc1coc(-c2cccc3ccccc23)n1 | 10% |
| CCCN/C(=N\O)c1cccnc1Oc1ccccc1OCc1ccccc1 | -7% |
| CSc1ccc(Oc2nc(C)ccc2/C(=N/O)N2CCSC2)cc1 | 1% |
| O=Cc1nccn1Cc1coc(-c2ccc(F)cc2)n1 | -8% |
| CN1CCCC1CCN/C(=N\O)c1cccnc1Oc1ccc(Cl)cc1 (stereo not given) | -1% |
| CC1CC(C)CN(/C(=N\O)c2ccnc(Oc3ccc(F)c(Cl)c3)c2)C1 (stereo not given) | 16% |
| CCCc1nccn1Cc1coc(-c2cccc(F)c2)n1 | 5% |
